The list is not random: actives were taken first. Their share in the collection is about 6.9%.
Giardia killer – kills Giardia lamblia. 340,000 compounds, 0.15% hits. Giardia lamblia trophozoite viability. activity change, % at 7.66 µM, hits read low; in the data active means activity change below about -80%; inconclusive means between about -30% and that limit;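 further: parasites exposed to compound for two days anaerobically before the ATP read; on the % scale 0 is the no-effect control and ±100 the full control effect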
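Luminescence from cellular ATP indicates surviving trophozoites (100 cells/well) following 48 hrs anaerobic compound treatment at 37 deg C; signal develops 15-30 min at room temperature.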
MCF10A rereplic – DNA re-replication induction in MCF 10a cells | MCF 10A DNA re-replication, Hoechst nuclear intensity, 48 h | Potency, µM (doses to about 46.1 µM), inactives show at the top dose activity, positive = re-replication, most hits filed as activators | 350,000 compounds, 2.9% hits | AID 624296; further: potency means the concentration at half of the fitted maximal effect; % of control where 0% means no effect; nearly all actives have a fitted effect of over 50% in size
IL1B secr inh – inflammasome signaling inhibition, IL-1 beta readout | THP-1 LPS/ATP IL-1B secretion, AlphaLISA, 16 h; hits give low values | activity change, % at 57.5 µM | 360,000 compounds, 4.7% hits; in the data active means activity change below about -50%; inconclusive means mostly about -30% to -49%; further: on the % scale 0 is the no-effect control and ±100 the full control effect
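Secreted IL-1B measured by AlphaLISA bead assay after 16 h compound exposure of THP-1 cells; compounds (final up to 57.5 uM) added 1 h before LPS (250 ng/mL) and ATP (1.25 mM) stimulation; lower signal means less secretion.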
Vif-APOBEC3G blk – inhibitors of Vif-APOBEC3G interaction. AID 602310. 410,000 compounds, 0.076% hits. Potency, µM (highest dose often 46.1 µM), inactives show top-dose activity, negative = active, most hits filed as inhibitors. Q9HC16. HeLa A3G-eYFP + Vif (tagged APOBEC3G with the HIV-1 protein that degrades it), YFP fluorescence, overnight; further: potency means the concentration at half of the fitted maximal effect; on the % scale 0 is the no-effect control and ±100 the full control effect; nearly all actives have a fitted effect of over 60% in size
Target sequence (Q9HC16 whole entry, looked up): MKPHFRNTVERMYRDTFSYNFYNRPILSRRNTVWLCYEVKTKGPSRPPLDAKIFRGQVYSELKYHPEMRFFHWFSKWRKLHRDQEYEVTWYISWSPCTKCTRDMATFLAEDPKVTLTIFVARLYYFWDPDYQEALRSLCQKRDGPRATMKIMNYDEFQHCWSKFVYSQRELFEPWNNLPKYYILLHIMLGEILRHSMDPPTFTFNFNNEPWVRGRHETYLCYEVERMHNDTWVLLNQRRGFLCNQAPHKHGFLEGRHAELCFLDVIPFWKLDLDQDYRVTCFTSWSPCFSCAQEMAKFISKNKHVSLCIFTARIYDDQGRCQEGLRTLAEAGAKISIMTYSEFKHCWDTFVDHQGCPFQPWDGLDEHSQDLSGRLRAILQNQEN
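HeLa cells stably expressing Vif and C-terminally eYFP-tagged A3G, seeded overnight at 37 deg C, then exposed to compound by pintool overnight at 37 deg C. Rise in yellow fluorescence (Ex 488/Em 500-530, Acumen) marks blocked Vif-driven A3G degradation.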
SW480 rerep – DNA re-replication induction in SW480 cells | SW480 DNA re-replication, Hoechst DNA content imaging, 48 h | Potency, µM (top dose mostly 46.1 µM), for inactives: top-dose re-replication activation, most hits filed as activators | 340,000 compounds, 1.8% hits | AID 624297; further: potency means the concentration at half of the fitted maximal effect; % of control where 0% means no effect; nearly all actives have a fitted effect of over 55% in size
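Image-based read-out: total Hoechst fluorescence of nuclei (405 nm excitation, 500-530 nm emission), with hits raising the fraction of high-intensity nuclei. SW480 colon cells incubated 48 hr with compounds at 37 C.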
Vif-A3F inh – inhibitors of Vif-A3F interaction; Potency, µM (titrated, usually from 46.1 µM), for inactives: at the top dose activity, negative = active; HeLa A3F-eYFP + Vif (tagged APOBEC3F with the HIV-1 protein that degrades it), YFP fluorescence increase; 390,000 compounds, 0.2% hits; further: potency means the concentration at half of the fitted maximal effect; % of control where 0% means no effect; nearly all actives have a fitted effect of over 65% in size
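HeLa cells stably expressing A3F-eYFP plus Vif, plated and incubated overnight at 37 deg C, then exposed to compounds overnight at 37 deg C. Blocked degradation read as raised yellow fluorescence (Ex 488/Em 500-530).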
* = called active by the depositor; ? = inconclusive; . = not tested or not shown; [ ] = remark or other dose. Unless noted, the call rests on the fitted dose curve; in most records, active means well fitted curve in the direction sought with a large enough effect; inconclusive means small, poorly fitted or top-dose-only effect, or another doubt; inactive means no such curve, though single readings can be large; an effect the other way counts as inactive or inconclusive.

SMILES	Giardia killer	MCF10A rereplic	IL1B secr inh	Vif-APOBEC3G blk	SW480 rerep	Vif-A3F inh
Clc1ccccc1CNc1nc2ccccc2n2cnnc12	-7	-2%	0	-15%	0%	?
Cc1ccc(-n2c(=O)[nH]c3ccccc3c2=O)cc1[N+](=O)[O-]	.	.	0	-1%	.	.
C[C@]12CCC3C(CC[C@H]4C[C@H](O)CC[C@]34C)C1CC(=O)[C@@H]2O (some centres not stated)	-10	1%	15	1%	-7%	2%
C=C1C(=O)OC2CC3(C)OC3CCC(C)=CC(OC(C)=O)C12 (configuration not stated)	-11	5.2µM*	-100*	?	4%	-6%
CN1CCc2nc(N)c(C#N)c(-c3ccccc3)c2C1	-8	0%	30	-4%	-13%	4%
COc1ccc(S(=O)(=O)N(C)C[C@H]2Oc3c(NC(=O)NC4CCCCC4)cccc3C(=O)N([C@H](C)CO)C[C@@H]2C)cc1	1	11%	-55*	1%	?	4%
COc1ccc(Cl)cc1C(=O)C1CCCN(CCO)C1 (configuration not stated)	-5	-11%	17	-4%	-2%	-2%
COc1cc2c(c(OC)c1OC)-c1ccc(O)c(=O)cc1[C@@H](NC(C)=O)CC2	9	16µM*	99	?	18µM*	-7%
Clc1ccc(Cl)cc1	.	-1%	.	.	1%	.
Cc1ccc(-c2cc(-c3ccccc3)cc(-c3ccccc3)[n+]2-c2ccccc2)cc1	13	23µM*	-100*	?	13%[9.22 µM]	-6%
CCOC(=O)[C@]12Cc3c(cc(OC)c(OC)c3OC)[C@H]1N(CCC(=O)OC)C(=O)c1ccccc12	.	.	-116*	.	.	.
C[n+]1c(-c2ccccc2)cc(-c2ccc(Cl)cc2)cc1-c1ccccc1	3	-4%	-83*	6%	?	2%
CNS(=O)(=O)c1ccc(N=Cc2c(O)n(-c3cccc(C)c3)c(=O)[nH]c2=O)cc1	-17	-17%	4	-5%	-24%	0%
CN(C)c1ccc(N=O)cc1	.	.	.	-26%	.	.
Cc1ccc2c(c1)C1C[N+](C)(CC(=O)c3ccc(Cl)cc3Cl)CCC1N2C(=O)c1ccc(F)cc1 (configuration not stated)	9	-1%	-53*	2%	-2%	3%
COc1ccc(/C=C/c2nc3ccccc3c(=O)n2-c2ccc(C)cc2)cc1O	.	.	.	2%	.	7%
COC1CC(C)C(OC)c2cc(O)cc(c2O)NC(=O)C(C)=CC=CC(C)C(OC(N)=O)C(C)=CC(C)C1OC (configuration not stated)	-1	5.8µM*	-101*	?	2.6µM*	-7%
Cc1c(N=Cc2c(O)n(Cc3ccccc3)c(=O)[nH]c2=O)c(=O)n(-c2ccccc2)n1C	11	-8%	-72*	-1%	29µM*	1%
Clc1ccc([C@H](Cn2ccnc2)OCc2csc3c(Cl)cccc23)c(Cl)c1	.	4%[20.6 µM]	.	.	0%[20.6 µM]	.
c1ccc(CCc2ccc3n2Cc2cnnn2-c2ccccc2-3)cc1	6	?	-58*	-6%	?	-2%
CC1=CC(=C2C(=O)NC(=S)NC2=O)C=C(C(F)(F)F)N1Cc1ccccc1	4	3.3µM*	32	0%	3.7µM*	0%
Cc1cccc(-n2c(/C=C/c3ccc([N+](=O)[O-])o3)nc3ccccc3c2=O)c1	-88*	2.3µM*	-104*	?	6.5µM*	8.9µM*
COC(=O)C1=C(c2cccc(OCc3ccccc3)c2)C[C@@H]2CC[C@H]1N2C(=O)NC1CCN(Cc2ccccc2)CC1	3	23%	-63*	6%	-1%	-3%
COc1ccc(CCN)cc1OC	8	13%	-10	1%	1%	-11%

Screening data as filed in PubChem BioAssay.
